From the supplement of paper PMC10849652
About 8,800 targets were measured; listed, in parts, are those with a hit and a random draw of the rest. About 0.5% of all pairs of compound and target were hits.

How the values were obtained:
Test in all cases: log2 fold change, soluble protein after heating vs DMSO (PISA); higher = thermal stabilisation; K562 lysate, 10 uM; active = over 0.2 and 3.5 SD of the protein, either way, in both replicates (recomputed)
nilotinib = compound: Cc1cn(-c2cc(NC(=O)c3ccc(C)c(Nc4nccc(-c5cccnc5)n4)c3)cc(C(F)(F)F)c2)cn1 [nilotinib]
In short: (§1)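 A 30 min treatment with 10 μM compound was applied to crude K562 extract at 1 mg/mL protein in PBS pH 7.4 with 1 mM MgCl2. Heating for 3 min spanned 48°C-58°C, after which aliquots were pooled, adjusted to 0.5% NP-40 at 4°C and spun at 21,000xg for 90 min. TMTpro 16plex LC-MS/MS of the supernatant, with channel sums equalised, gave values recorded as log-two fold change in thermal stability against solvent controls, from duplicates.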

[1] = compound: Cc1nc(Nc2n[nH]c3c2CN(C(=O)N[C@H](CN(C)C)c2ccccc2)C3(C)C)c2sccc2n1
In short: as §1

dasatinib = compound: Cc1nc(Nc2ncc(C(=O)Nc3c(C)cccc3Cl)s2)cc(N2CCN(CCO)CC2)n1 [dasatinib]
In short: as §1

[2] = compound: Cc1ncc(-c2ccnc(Nc3ccc(S(C)(=O)=O)cc3)n2)n1C(C)C
In short: as §1

[3] = compound: Cn1cc(-c2ccc3c(c2)CCN3C(=O)Cc2cccc(C(F)(F)F)c2)c2c(N)ncnc21
In short: as §1

quisinostat = compound: Cn1cc(CNCC2CCN(c3ncc(C(=O)NO)cn3)CC2)c2ccccc21 [quisinostat]
In short: as §1

tipifarnib = compound: Cn1cncc1[C@@](N)(c1ccc(Cl)cc1)c1ccc2c(c1)c(-c1cccc(Cl)c1)cc(=O)n2C [tipifarnib]
In short: as §1

[4] = compound: NC(=O)Nc1cc(-c2cccc(F)c2)sc1C(=O)N[C@H]1CCCNC1
In short: as §1

[5] = compound: NC(=O)c1cnc(N[C@@H]2CCCC[C@@H]2N)nc1Nc1cccc(-n2nccn2)c1
In short: as §1

[6] = compound: NC1(c2ccc(-c3nc4ccn5c(=O)[nH]nc5c4cc3-c3ccccc3)cc2)CCC1
In short: as §1

[7] = compound: NCC(=O)Nc1ccc(-n2nc(C(F)(F)F)cc2-c2ccc3c(ccc4ccccc43)c2)cc1
In short: as §1

vorinostat = compound: O=C(CCCCCCC(=O)Nc1ccccc1)NO [vorinostat]
In short: as §1

silmitasertib = compound: O=C(O)c1ccc2c(c1)nc(Nc1cccc(Cl)c1)c1ccncc12 [silmitasertib]
In short: as §1

[8] = compound: O=C1NC(=O)C(c2cnc3ccccn23)=C1c1cn2c3c(cc(F)cc13)CN(C(=O)N1CCCCC1)CC2
In short: as §1

entospletinib = compound: c1cn2cc(-c3ccc4cn[nH]c4c3)nc(Nc3ccc(N4CCOCC4)cc3)c2n1 [entospletinib]
In short: as §1

Measured: log2 fold change

CMPK2 (UniProt Q5EBM0)
active: vorinostat -0.323
inactive: nilotinib -0.075 | [1] -0.01 | dasatinib -0.067 | [2] 0.005 | [3] -0.011 | quisinostat -0.02 | tipifarnib 0.042 | [4] 0.032 | [5] -0.006 | [6] 0.013 | [7] -0.002 | silmitasertib 0.005 | [8] 0.064 | entospletinib 0

CSNK1E (UniProt P49674)
Sequence of UniProt P49674 (P49674 whole entry, looked up): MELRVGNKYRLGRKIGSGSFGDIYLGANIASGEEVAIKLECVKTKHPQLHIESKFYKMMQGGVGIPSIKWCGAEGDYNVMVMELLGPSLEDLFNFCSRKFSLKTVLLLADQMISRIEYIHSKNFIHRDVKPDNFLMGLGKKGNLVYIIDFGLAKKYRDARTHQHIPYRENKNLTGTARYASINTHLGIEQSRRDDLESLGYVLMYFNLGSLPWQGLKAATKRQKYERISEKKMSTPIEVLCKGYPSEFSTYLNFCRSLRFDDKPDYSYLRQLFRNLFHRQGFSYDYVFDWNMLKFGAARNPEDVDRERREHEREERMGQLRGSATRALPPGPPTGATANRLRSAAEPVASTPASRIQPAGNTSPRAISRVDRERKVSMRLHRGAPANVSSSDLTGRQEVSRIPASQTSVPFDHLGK
active: vorinostat -0.419
inactive: nilotinib -0.025 | [1] -0.008 | dasatinib 0.053 | [2] 0.091 | [3] -0.078 | quisinostat -0.075 | tipifarnib -0.092 | [4] 0.059 | [5] 0.055 | [6] -0.06 | [7] 0.016 | silmitasertib 0.206 | [8] 0.01 | entospletinib 0.012

CHEK1 (UniProt O14757)
Sequence of UniProt O14757 (O14757 whole entry, looked up): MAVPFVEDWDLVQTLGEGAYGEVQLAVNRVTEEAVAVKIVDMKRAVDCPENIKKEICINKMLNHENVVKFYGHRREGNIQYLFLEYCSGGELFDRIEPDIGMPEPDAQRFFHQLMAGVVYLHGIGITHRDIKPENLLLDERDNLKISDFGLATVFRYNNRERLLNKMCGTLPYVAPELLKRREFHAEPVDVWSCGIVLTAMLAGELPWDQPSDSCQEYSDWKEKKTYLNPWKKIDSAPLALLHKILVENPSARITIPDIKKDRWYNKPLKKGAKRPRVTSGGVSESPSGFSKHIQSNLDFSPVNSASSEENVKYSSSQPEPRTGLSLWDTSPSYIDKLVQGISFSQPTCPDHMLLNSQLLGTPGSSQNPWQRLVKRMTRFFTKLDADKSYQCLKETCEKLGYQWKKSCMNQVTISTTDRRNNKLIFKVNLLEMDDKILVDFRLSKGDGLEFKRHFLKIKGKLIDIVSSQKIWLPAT
inactive: nilotinib -0.011 | [1] -0.158 | dasatinib 0.02 | [2] -0.048 | [3] -0.007 | quisinostat -0.032 | tipifarnib 0.016 | [5] 0.003 | [6] -0.042 | [7] 0.008 | vorinostat 0.086 | silmitasertib 0.168 | [8] -0.014 | entospletinib 0.009
active: [4] 0.242

COQ8A (UniProt Q8NI60)
Sequence of UniProt Q8NI60 (Q8NI60 whole entry, looked up): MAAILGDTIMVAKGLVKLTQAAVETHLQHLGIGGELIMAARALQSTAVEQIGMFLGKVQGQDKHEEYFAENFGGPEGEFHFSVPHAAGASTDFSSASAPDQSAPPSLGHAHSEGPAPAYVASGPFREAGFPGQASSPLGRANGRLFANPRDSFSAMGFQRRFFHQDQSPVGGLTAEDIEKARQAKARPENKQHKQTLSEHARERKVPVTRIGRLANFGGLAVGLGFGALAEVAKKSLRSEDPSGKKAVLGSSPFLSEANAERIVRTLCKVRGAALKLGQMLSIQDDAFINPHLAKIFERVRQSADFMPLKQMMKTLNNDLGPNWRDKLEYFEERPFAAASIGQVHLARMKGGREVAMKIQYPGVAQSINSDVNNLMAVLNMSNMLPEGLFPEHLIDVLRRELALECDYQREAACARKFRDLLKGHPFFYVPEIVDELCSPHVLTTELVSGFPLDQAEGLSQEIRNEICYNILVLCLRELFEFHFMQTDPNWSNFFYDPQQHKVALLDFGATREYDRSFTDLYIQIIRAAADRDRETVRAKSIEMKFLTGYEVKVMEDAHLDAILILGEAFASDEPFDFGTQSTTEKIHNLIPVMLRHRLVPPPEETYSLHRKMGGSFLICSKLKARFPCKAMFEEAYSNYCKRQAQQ
inactive: nilotinib 0.091 | [1] -0.013 | dasatinib 0.394 | [2] -0.211 | [3] -0.05 | quisinostat 0.082 | tipifarnib 0.032 | [4] 0.051 | [5] 0.348 | [6] 0.004 | [7] -0.043 | vorinostat -0.042 | silmitasertib -0.161 | [8] 0.016 | entospletinib 0.053

COL6A5 (UniProt A8TX70)
inactive: nilotinib 0.134 | [1] 0.009 | dasatinib -0.11 | [2] -0.185 | [3] -0.038 | quisinostat -0.377 | tipifarnib -0.236 | [4] 0.017 | [5] 0.051 | [6] -0.014 | [7] 0.281 | vorinostat 0.011 | silmitasertib -0.003 | [8] 0.022 | entospletinib 0.009

DNAAF5 (UniProt Q86Y56)
inactive: nilotinib -0.015 | [1] 0.004 | dasatinib -0.118 | [2] -0.024 | [3] 0.007 | quisinostat -0.1 | tipifarnib -0.002 | [4] 0.073 | [5] 0.006 | [6] 0.024 | [7] 0.029 | silmitasertib 0.129 | [8] 0.02 | entospletinib -0.012
active: vorinostat -0.313

CSDE1 isoform 4 (UniProt O75534)
active: vorinostat -0.33
inactive: nilotinib 0.01 | [1] -0.018 | dasatinib -0.012 | [2] 0.001 | [3] 0.048 | quisinostat 0.014 | tipifarnib 0.012 | [4] 0.041 | [5] -0.009 | [6] -0.016 | [7] -0.004 | silmitasertib 0.015 | [8] -0.009 | entospletinib 0.04

DAPK1 isoform 3 (UniProt P53355)
active: [4] 0.812 | silmitasertib 0.833
inactive: nilotinib -0.061 | [1] 0.017 | dasatinib -0.052 | [2] -0.146 | [3] -0.049 | quisinostat -0.135 | tipifarnib 0.056 | [5] -0.103 | [6] -0.075 | [7] 0.09 | vorinostat -0.477 | [8] 0.004

CHORDC1 (UniProt Q9UHD1)
Sequence of UniProt Q9UHD1 (Q9UHD1 whole entry, looked up): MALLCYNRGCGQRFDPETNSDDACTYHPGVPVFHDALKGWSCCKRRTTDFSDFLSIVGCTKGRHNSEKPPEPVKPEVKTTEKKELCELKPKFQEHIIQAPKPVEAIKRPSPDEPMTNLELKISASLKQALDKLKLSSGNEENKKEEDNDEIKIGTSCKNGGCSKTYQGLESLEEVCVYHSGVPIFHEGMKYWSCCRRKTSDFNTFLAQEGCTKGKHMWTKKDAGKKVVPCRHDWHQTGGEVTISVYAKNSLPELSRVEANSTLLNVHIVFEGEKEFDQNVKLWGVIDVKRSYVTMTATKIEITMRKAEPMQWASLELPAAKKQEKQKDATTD
inactive: nilotinib 0.024 | [1] -0.003 | dasatinib 0.016 | [2] 0.034 | [3] 0.008 | quisinostat 0.018 | tipifarnib 0.021 | [4] -0.015 | [5] 0 | [6] -0.005 | [7] 0.001 | vorinostat -0.014 | silmitasertib -0.019 | [8] -0.009 | entospletinib 0

DNAJC24 (UniProt Q6P3W2)
inactive: nilotinib 0 | [1] -0.093 | dasatinib 0.062 | [2] 0.02 | [3] -0.039 | quisinostat -0.042 | tipifarnib 0.063 | [4] 0.054 | [5] -0.041 | [6] -0.015 | [7] -0.159 | vorinostat 0.053 | silmitasertib -0.017 | [8] -0.014 | entospletinib -0.046

CXorf38 (UniProt Q8TB03)
active: vorinostat -0.227
inactive: nilotinib 0.029 | [1] 0.013 | dasatinib -0.04 | [2] 0.053 | [3] -0.034 | quisinostat 0.004 | tipifarnib 0.002 | [4] 0.006 | [5] 0.049 | [6] 0.009 | [7] 0.092 | silmitasertib -0.013 | [8] 0.042 | entospletinib -0.073

CTPS2 (UniProt Q9NRF8)
Sequence of UniProt Q9NRF8 (Q9NRF8 whole entry, looked up): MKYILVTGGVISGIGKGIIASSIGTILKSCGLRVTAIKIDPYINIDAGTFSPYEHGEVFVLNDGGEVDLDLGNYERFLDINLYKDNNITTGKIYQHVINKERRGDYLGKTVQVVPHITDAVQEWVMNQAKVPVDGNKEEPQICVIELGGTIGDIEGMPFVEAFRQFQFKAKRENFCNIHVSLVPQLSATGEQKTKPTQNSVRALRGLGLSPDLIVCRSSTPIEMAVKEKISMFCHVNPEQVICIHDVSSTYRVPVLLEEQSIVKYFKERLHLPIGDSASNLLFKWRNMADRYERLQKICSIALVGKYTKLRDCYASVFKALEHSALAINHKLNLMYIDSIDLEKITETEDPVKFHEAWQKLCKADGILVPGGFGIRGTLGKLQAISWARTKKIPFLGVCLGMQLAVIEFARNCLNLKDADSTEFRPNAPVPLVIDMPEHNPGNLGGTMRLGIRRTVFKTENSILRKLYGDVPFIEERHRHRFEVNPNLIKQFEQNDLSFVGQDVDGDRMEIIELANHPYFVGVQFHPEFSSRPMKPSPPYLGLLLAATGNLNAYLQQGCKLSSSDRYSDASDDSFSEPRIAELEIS
active: vorinostat 0.327
inactive: nilotinib -0.005 | [1] 0.006 | dasatinib -0.035 | [2] -0.002 | [3] 0.01 | quisinostat 0.029 | tipifarnib 0.003 | [4] 0.001 | [5] -0.003 | [6] 0.012 | [7] 0.006 | silmitasertib 0.007 | [8] -0.034 | entospletinib 0.019

DENND1B (UniProt Q6P3S1)
inactive: nilotinib 0.042 | [1] -0.073 | dasatinib 0.073 | [2] -0.05 | [3] -0.09 | quisinostat -0.16 | tipifarnib 0.017 | [4] 0.211 | [5] 0.2 | [6] 0.209 | [7] -0.063 | silmitasertib 0.28 | [8] -0.076
active: vorinostat -1.3

CMIP (UniProt Q8IY22)
Sequence of UniProt Q8IY22 (Q8IY22 whole entry, looked up): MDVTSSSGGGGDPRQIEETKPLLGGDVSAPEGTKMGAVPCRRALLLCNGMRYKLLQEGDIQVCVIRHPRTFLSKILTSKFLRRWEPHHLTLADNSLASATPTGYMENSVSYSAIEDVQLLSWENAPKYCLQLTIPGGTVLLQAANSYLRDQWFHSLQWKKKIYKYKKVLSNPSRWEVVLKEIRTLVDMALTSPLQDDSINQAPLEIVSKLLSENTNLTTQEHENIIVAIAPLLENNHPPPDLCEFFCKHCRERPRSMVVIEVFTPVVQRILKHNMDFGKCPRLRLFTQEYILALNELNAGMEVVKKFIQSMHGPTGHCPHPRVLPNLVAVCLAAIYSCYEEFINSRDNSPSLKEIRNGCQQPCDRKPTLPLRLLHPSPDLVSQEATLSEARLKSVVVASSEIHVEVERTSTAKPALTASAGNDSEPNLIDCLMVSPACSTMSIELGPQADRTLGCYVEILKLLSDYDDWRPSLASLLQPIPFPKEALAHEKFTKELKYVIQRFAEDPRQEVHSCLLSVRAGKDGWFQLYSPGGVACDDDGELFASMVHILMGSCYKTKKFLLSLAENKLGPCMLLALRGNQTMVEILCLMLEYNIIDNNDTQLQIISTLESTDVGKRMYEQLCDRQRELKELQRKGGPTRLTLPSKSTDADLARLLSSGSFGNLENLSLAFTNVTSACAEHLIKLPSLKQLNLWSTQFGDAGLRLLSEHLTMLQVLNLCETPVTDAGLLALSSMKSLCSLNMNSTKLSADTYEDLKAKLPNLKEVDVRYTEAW
active: vorinostat -0.541
inactive: nilotinib -0.034 | [1] 0.023 | dasatinib -0.063 | [2] 0.016 | [3] 0.008 | quisinostat -0.052 | tipifarnib -0.045 | [4] 0.075 | [5] -0.008 | [6] -0.036 | [7] -0.101 | silmitasertib 0.018 | [8] 0.021 | entospletinib -0.052

CSTF2 (UniProt P33240)
Sequence of UniProt P33240 (P33240 whole entry, looked up): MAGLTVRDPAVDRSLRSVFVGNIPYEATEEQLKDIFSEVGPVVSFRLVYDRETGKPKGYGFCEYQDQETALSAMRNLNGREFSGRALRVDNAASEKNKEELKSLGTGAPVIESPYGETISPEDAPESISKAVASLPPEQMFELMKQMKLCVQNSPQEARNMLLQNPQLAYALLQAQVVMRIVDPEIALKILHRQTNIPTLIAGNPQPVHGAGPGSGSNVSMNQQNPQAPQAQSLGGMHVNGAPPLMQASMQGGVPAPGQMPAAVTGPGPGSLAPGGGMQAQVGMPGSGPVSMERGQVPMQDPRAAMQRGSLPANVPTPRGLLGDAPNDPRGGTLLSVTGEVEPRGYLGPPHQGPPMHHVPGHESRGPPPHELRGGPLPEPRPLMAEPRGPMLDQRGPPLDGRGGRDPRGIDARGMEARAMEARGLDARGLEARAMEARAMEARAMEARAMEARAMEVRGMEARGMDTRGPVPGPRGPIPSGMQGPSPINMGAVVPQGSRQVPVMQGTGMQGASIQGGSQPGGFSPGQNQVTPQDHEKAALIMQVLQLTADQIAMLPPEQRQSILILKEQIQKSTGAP
inactive: nilotinib 0.031 | [1] 0.038 | dasatinib 0.03 | [2] -0.017 | [3] -0.029 | quisinostat 0.033 | tipifarnib -0.021 | [4] -0.013 | [5] -0.007 | [6] 0.052 | [7] 0.001 | vorinostat 0.046 | silmitasertib 0.007 | [8] 0.013 | entospletinib -0.045

CNOT4 isoform 6 (UniProt O95628)
Sequence of UniProt O95628 (O95628 whole entry, looked up): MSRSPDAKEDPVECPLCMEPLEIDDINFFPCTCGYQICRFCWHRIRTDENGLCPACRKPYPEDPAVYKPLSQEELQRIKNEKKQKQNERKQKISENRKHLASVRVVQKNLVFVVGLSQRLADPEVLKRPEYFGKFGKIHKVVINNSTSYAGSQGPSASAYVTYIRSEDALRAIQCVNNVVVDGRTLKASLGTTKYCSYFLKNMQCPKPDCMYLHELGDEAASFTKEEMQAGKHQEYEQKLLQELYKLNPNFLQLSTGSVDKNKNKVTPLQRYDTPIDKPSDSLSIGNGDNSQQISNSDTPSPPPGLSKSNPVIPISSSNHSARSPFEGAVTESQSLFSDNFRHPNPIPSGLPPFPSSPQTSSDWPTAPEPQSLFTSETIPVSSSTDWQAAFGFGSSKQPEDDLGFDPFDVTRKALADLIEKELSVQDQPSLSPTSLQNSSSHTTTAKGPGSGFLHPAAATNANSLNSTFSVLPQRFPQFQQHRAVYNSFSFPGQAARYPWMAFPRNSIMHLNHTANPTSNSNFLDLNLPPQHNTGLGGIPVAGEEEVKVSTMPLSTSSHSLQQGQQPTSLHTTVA
inactive: nilotinib -0.004 | [1] 0.053 | dasatinib 0.034 | [2] 0.057 | [3] 0.013 | quisinostat 0.107 | tipifarnib -0.018 | [4] 0.041 | [5] -0.022 | [6] 0.008 | [7] -0.028 | vorinostat 0.046 | silmitasertib -0.032 | [8] -0.057 | entospletinib -0.011

CSNK1A1 (UniProt P48729)
active: vorinostat -0.276
inactive: nilotinib -0.04 | [1] 0.045 | dasatinib 0.088 | [2] 0.123 | [3] -0.039 | quisinostat -0.04 | tipifarnib -0.019 | [4] 0.197 | [5] 0.018 | [6] -0.07 | [7] 0.001 | silmitasertib 0.088 | [8] -0.044 | entospletinib 0.017

CXXC1 isoform 2 (UniProt Q9P0U4)
inactive: nilotinib 0.032 | [1] 0.029 | dasatinib -0.504 | [2] 0.026 | [3] -0.191 | quisinostat -0.159 | tipifarnib -0.039 | [4] -0.013 | [5] -0.021 | [6] 0.082 | [7] -0.008 | vorinostat -0.18 | silmitasertib 0.08 | [8] 0.027 | entospletinib -0.033

DNAJC5 (UniProt Q9H3Z4)
inactive: nilotinib -0.136 | [1] -0.043 | dasatinib -0.002 | [2] 0.008 | [3] -0.029 | quisinostat -0.05 | tipifarnib 0.043 | [4] -0.045 | [5] 0.062 | [6] 0.024 | [7] 0.02 | vorinostat 0.101 | silmitasertib -0.071 | [8] -0.03 | entospletinib 0.019

DOCK10 (UniProt Q96BY6)
active: quisinostat -0.636
inactive: nilotinib -0.046 | [1] -0.008 | dasatinib -0.086 | [2] -0.081 | [3] 0.025 | tipifarnib -0.129 | [4] -0.011 | [5] 0.029 | [6] -0.086 | [7] 0 | vorinostat -0.07 | silmitasertib 0.143 | [8] -0.064 | entospletinib 0.023

COASY isoform 2 (UniProt Q13057)
Sequence of UniProt Q13057 (Q13057 whole entry, looked up): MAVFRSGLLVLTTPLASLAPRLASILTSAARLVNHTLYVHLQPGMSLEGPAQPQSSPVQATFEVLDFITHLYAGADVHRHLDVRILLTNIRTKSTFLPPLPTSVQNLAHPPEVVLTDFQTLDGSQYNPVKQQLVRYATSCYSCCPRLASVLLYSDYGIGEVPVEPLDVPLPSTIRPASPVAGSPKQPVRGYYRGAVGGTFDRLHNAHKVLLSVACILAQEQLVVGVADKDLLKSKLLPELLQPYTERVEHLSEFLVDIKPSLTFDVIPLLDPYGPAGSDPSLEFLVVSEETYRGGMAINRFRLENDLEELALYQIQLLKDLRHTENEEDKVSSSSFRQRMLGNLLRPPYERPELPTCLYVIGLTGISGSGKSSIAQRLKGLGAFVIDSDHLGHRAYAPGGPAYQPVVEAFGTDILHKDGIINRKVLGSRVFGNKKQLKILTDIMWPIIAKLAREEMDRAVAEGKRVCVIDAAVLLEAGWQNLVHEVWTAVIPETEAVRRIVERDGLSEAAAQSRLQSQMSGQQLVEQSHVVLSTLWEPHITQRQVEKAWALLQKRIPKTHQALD
active: vorinostat -0.214
inactive: nilotinib -0.043 | [1] -0.015 | dasatinib -0.071 | [2] -0.023 | [3] 0.069 | quisinostat -0.078 | tipifarnib 0.012 | [4] 0.041 | [5] -0.023 | [6] -0.046 | [7] 0.018 | silmitasertib 0.075 | [8] 0.006 | entospletinib 0.019
